Compound activity (PubChem)
CHRM1 PAM: human CHRM1 positive allosteric modulation | P11229 | CHO-K1 hM1, Fluo-8 calcium fluorescence, ACh EC20; 0% = ACh EC20, 100% = maximal ACh | activation, % at 3 µM | 360,000 compounds, 0.088% hits | AID 588819; in the data active = activation above about 19%, passing the limit was not always enough
Myeloid diff MLP: myeloid differentiation induction. ER-HoxA9 myeloid progenitors, lysozyme-GFP differentiation, flow cytometry. calls only at 10 µM. 360,000 compounds, 1% hits. AID 624256;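 active = normalized GFP-positive differentiation at or above the plate's own cutoff, the solvent-only control mean plus 3 SD; inconclusive = no clear call, values can overlap the other calls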;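 note: cells exposed to compound for four days before flow analysis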
M1 antag: human CHRM1 antagonism; CHO-K1 hM1, Fluo-8 calcium fluorescence, ACh EC80 antagonist; P11229; 360,000 compounds, 1.3% hits; inhibition, % at 3 µM;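 active = percent inhibition above its own plate's cutoff, namely the mean of that plate's compound wells plus 3 SD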;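 note: peak over basal fluorescence ratio during 140 s after agonist addition; 0% = ACh EC80 plus DMSO and 100% = DMSO alone without agonist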
M1 ag: activates human CHRM1 receptor; activation, % at 3 µM; AID 588814; P11229; 360,000 compounds, 0.33% hits; CHO-K1 hM1, Fluo-8 calcium fluorescence, agonist mode; 0% DMSO, 100% acetylcholine EC100;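 active = activation above the run's mean compound activation plus 3 SD, cut at about 16% in these data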;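 note: peak over basal fluorescence ratio within a 140 s kinetic read after compound addition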
SKN-1 inh: blocks SKN-1 activity in C. elegans. C. elegans VP596 Pgst-4::GFP/RFP ratio, acrylamide-induced, 24 h. inhibition, % at 21.8 µM. 360,000 compounds, 0.49% hits. AID 624304;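 active = interference check ratio from 0.5 to 1.5 plus GFP to RFP signal ratio inhibition reaching or exceeding a fixed threshold, cut at about 30% in these data, passing the limit was not always enough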
ATG4B inh: blocks human ATG4B protease cleavage of LC3 substrate. Q9Y4P1. ATG4B cleavage of LC3-PLA2, NBD-HPC fluorescence, 1 h. inhibition, % at 8.33 µM. 340,000 compounds, 0.51% hits; in the data active = inhibition above about 40%
PLA2 ctr: PLA2 (human) inhibition in ATG4B counter-screen | shares compounds with ATG4B inh | purified PLA2, NBD-C6-HPC fluorescence, 45 min | inhibition, % at 8.33 µM | 1,600 compounds, 66% hits; in the data active = inhibition above about 50%
Target sequence (P04054 whole entry, looked up): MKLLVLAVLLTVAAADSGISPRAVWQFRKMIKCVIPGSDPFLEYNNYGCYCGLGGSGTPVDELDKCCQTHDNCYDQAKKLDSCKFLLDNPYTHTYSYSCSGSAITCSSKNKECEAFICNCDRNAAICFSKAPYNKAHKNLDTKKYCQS
The depositor's hits bear a star. Only some compounds are listed: those with a hit (about 3.5% of all), similar ones and a draw of the others.

What do the screens show for `COc1ccc(/C=C2\SC(=S)N(CCCC(=O)NNC(=O)c3ccccc3O)C2=O)cc1`?
CHRM1 PAM: 3; M1 antag: -4; M1 ag: -6; SKN-1 inh: -4; ATG4B inh: 49*; PLA2 ctr: -6

How did CC1/C(=N/O)CC(c2ccccc2)N(C)C1c1ccccc1 (centres undefined) do in these assays?
CHRM1 PAM: -14; Myeloid diff MLP: inactive; M1 antag: 11; M1 ag: -9; SKN-1 inh: 6; ATG4B inh: 57*; PLA2 ctr: 48

Results for NC(=O)c1cc2c(s1)-c1cc(Cl)ccc1SC2 ?
CHRM1 PAM: 3; Myeloid diff MLP: inactive; M1 antag: -3; M1 ag: -4; SKN-1 inh: 10; ATG4B inh: 44*; PLA2 ctr: 36

Results for c1ccc(CSc2nnc(-c3cccs3)n2Cc2ccco2)cc1 ?
CHRM1 PAM: 1; Myeloid diff MLP: inactive; M1 antag: 0; M1 ag: -6; SKN-1 inh: 8; ATG4B inh: 58*; PLA2 ctr: 60*

What do the screens show for `Cc1cc(C)cc(NC(=O)C(=O)NCCCN2CCCC2=O)c1`?
CHRM1 PAM: 11; Myeloid diff MLP: inactive; M1 antag: -17; M1 ag: -2; SKN-1 inh: -5; ATG4B inh: -7

How did O=C1CCCC(O)=C1Sc1cc(Cl)c(Cl)cc1Cl do in these assays?
CHRM1 PAM: 9; Myeloid diff MLP: inactive; M1 antag: -8; M1 ag: -1; SKN-1 inh: -2; ATG4B inh: 18

What do the screens show for `O=C1NC[C@H](CCCCN2C[C@H](Cc3ccc(O)cc3)N(Cc3ccccc3)C(=O)C2=O)N(Cc2ccccc2)C1=O`?
Myeloid diff MLP: inactive; SKN-1 inh: 13

How did CCCN(C(=O)COC(=O)CCC(=O)c1ccccc1)c1c(N)n(Cc2ccccc2)c(=O)[nH]c1=O do in these assays?
CHRM1 PAM: 8; Myeloid diff MLP: inactive; M1 antag: -12; M1 ag: -3; SKN-1 inh: 1

How did CSc1ccc(NC(=O)NCc2cccnc2)cc1 do in these assays?
CHRM1 PAM: 9; Myeloid diff MLP: inactive; M1 antag: -7; M1 ag: -5; SKN-1 inh: 1; ATG4B inh: 8

How did CCN(CC)S(=O)(=O)c1cccc(NC(=O)CN2C(=O)NC3(CCC(C)CC3)C2=O)c1 (centres undefined) do in these assays?
CHRM1 PAM: 6; Myeloid diff MLP: inactive; M1 antag: -11; M1 ag: -1; SKN-1 inh: 9; ATG4B inh: 4

How did c1ccc(C2=Nc3c(ccc4ccccc34)C(c3ccncc3)=NN2)cc1 do in these assays?
CHRM1 PAM: 4; Myeloid diff MLP: inactive; M1 antag: -11; M1 ag: -6; SKN-1 inh: 19; ATG4B inh: 47*; PLA2 ctr: 71*

Results for OCCN(CCO)c1cc2c3ccccc3ccc2c2ccccc12 ?
CHRM1 PAM: 3; Myeloid diff MLP: inactive; M1 antag: -6; M1 ag: -3; SKN-1 inh: -10; ATG4B inh: -42

How did CCOC(=O)c1ccc(NC(=O)C2CCN(S(=O)(=O)c3ccccc3)CC2)cc1 do in these assays?
CHRM1 PAM: 11; Myeloid diff MLP: inactive; M1 antag: -20; M1 ag: 3; SKN-1 inh: -3; ATG4B inh: -20

What do the screens show for `Cc1ccccc1C(=O)NC(=S)Nc1ccc(S(=O)(=O)N(C)c2ccccc2)cc1`?
CHRM1 PAM: 0; Myeloid diff MLP: inactive; M1 antag: -6; M1 ag: -5; SKN-1 inh: -5; ATG4B inh: 48*; PLA2 ctr: 57*

What do the screens show for `O=C(N/N=C/c1coc2ccccc2c1=O)c1cn(-c2ccccc2)nc1-c1ccccc1`?
CHRM1 PAM: 6; Myeloid diff MLP: inactive; M1 antag: -13; M1 ag: -6; SKN-1 inh: -2; ATG4B inh: 92*; PLA2 ctr: 94*
